# Inconclusive results are not listed. A call without a number means that no potency is given here. The source made the active and inactive calls. Unless noted, the call rests on the fitted dose curve.
# Test system: not listed separately
# Assay: qHTS for Inhibitors of the Functional Ribonucleoprotein Complex (vRNP) of Lymphocytic Choriomeningitis Arenaviruses (LCMV): Viability assay - alamar blue signal for LCMV Primary Screen (AID 1347085; calls by dose curve; tested in HEK293 reporter line; further: nearly all actives have a fitted effect of over 80% in size)
# Conditions: alamar blue viability counter-screen, LCMV vRNP screen cells; series mostly up to 57.5 µM
row,Structure (SMILES),Potency
1,O=C(O)Cn1c(C(=O)Nc2nc(-c3ccccc3Cl)cs2)cc2ccccc21,inactive
2,COc1ccnc2c1CCCCC2S(=O)c1nc2ccccc2[nH]1 (stereo not drawn),inactive
3,CC1(C)O[C@@H]2C[C@H]3[C@@H]4C[C@H](F)C5=CC(=O)C=C[C@]5(C)[C@H]4[C@@H](O)C[C@]3(C)[C@]2(C(=O)CO)O1,inactive
4,CCc1cccc2c3c([nH]c12)C(CC)(CC(=O)O)OCC3 (stereo not drawn),inactive
5,CC(=O)Oc1ccc(C(=C2CCCCC2)c2ccc(OC(C)=O)cc2)cc1,inactive
6,CC(=O)O[C@H]1C[C@@H]2CC[C@@H]3[C@H](CC[C@@]4(C)[C@H]3C[C@H]([N+]3(C)CCCCC3)[C@@H]4OC(C)=O)[C@@]2(C)C[C@@H]1N1CCCCC1,inactive
7,CCCCOc1cc(C(=O)OCCN(CC)CC)ccc1N,inactive
8,O=C(O)CCc1nc(-c2ccccc2)c(-c2ccccc2)o1,inactive
9,O=c1[nH]cnc2c1ncn2[C@@H]1O[C@H](CO)[C@@H](O)[C@H]1O,inactive
10,CN1Cc2c(N)cccc2C(c2ccccc2)C1 (stereo not drawn),inactive
11,OC[C@]1(O)OC[C@@H](O)[C@H](O)[C@@H]1O,inactive
12,CCNC(=O)NCc1cccc(Cl)c1,inactive
13,CN(Cc1cc(Br)cc(Br)c1N)C1CCCCC1,inactive
14,Cc1cc2c(OCC(CNC(C)(C)C)OC(=O)c3ccccc3)cccc2[nH]1 (stereo not drawn),inactive
15,Cc1cc(C)c(/C=C2\C(=O)Nc3ccccc32)[nH]1,inactive
16,CN(C)CCCO[C@@H]1[C@H]2OC(C)(C)O[C@H]2O[C@@H]1C(O)CO (stereo partly drawn),inactive
17,C[C@]12CC[C@@H]3c4ccc(O)cc4CC[C@H]3[C@@H]1CCC2=O,inactive
18,O=C(O)C(=O)Nc1cccc(-c2nn[nH]n2)c1,inactive
19,CCN(CC)CCOC(=O)C1(c2ccccc2)CCCC1,inactive
20,CC(C)(C)CC(C)(C)c1ccc(O)c(Cc2ccc(Cl)cc2Cl)c1,inactive

row,Structure (SMILES),Potency
1,C[C@@H](O)[C@H](N)C(=O)O,inactive
2,c1ccc([C@H]2CN3CCSC3=N2)cc1,inactive
3,C[C@]12CC[C@@H]3c4ccc(O)cc4CC[C@H]3[C@@H]1C[C@@H](O)[C@@H]2O,inactive
4,Cc1ccc(S(=O)(=O)NC(=O)NC2CCCC2)cc1,inactive
5,NC(=O)C(=O)N/N=C/c1ccc([N+](=O)[O-])o1,inactive
6,COc1ccc2c(c1)c(CC(=O)OCC(=O)O)c(C)n2C(=O)c1ccc(Cl)cc1,inactive
7,O=C(O)c1ccccc1Nc1cc(Cl)ccc1C(=O)O,inactive
8,CCCCCCCCCCCCCCNCCO,inactive
9,O=c1oc2c(O)c(O)cc3c(=O)oc4c(O)c(O)cc1c4c23,inactive
10,CNC(=O)c1c(I)c(NC(=O)CCCCC(=O)Nc2c(I)c(C(=O)O)c(I)c(C(=O)NC)c2I)c(I)c(C(=O)O)c1I,inactive
11,Cc1ccc(O)c(-n2nc3ccccc3n2)c1,inactive
12,O=C1Nc2ccccc2C1(c1ccc(O)cc1)c1ccc(O)cc1,inactive
13,CCC1Nc2cc(Cl)c(S(N)(=O)=O)cc2S(=O)(=O)N1 (stereo not drawn),inactive
14,CN1[C@@H]2CC[C@H]1CC(OC(=O)c1c[nH]c3ccccc13)C2 (stereo partly drawn),inactive
15,CN1CCC(N(Cc2cccs2)c2ccccc2)CC1,inactive
16,C[C@@H](O)[C@H]1C(=O)N2C(C(=O)O)=C([C@H]3CCCO3)S[C@H]12,inactive
17,C=Cc1c(C)c2cc3[nH]c(cc4nc(cc5nc(cc1[nH]2)C(C)=C5CCC(=O)O)C(CCC(=O)O)=C4C)c(C)c3C=C,inactive
18,C=CC[N+]1([C@H]2C[C@H]3[C@@H]4CC[C@H]5C[C@H](OC(C)=O)[C@@H](N6CCCCC6)C[C@]5(C)[C@H]4CC[C@]3(C)[C@H]2OC(=O)CC)CCCCC1,inactive
19,C[C@]12CCC(=O)C=C1CC[C@@H]1[C@@H]2C(=O)C[C@@]2(C)[C@H]1CC[C@]2(O)C(=O)CO,inactive

# Molecular target: Nucleoprotein (Lymphocytic choriomeningitis virus (strain Armstrong)) (UniProt P09992)
# Sequence (P09992 whole entry, looked up): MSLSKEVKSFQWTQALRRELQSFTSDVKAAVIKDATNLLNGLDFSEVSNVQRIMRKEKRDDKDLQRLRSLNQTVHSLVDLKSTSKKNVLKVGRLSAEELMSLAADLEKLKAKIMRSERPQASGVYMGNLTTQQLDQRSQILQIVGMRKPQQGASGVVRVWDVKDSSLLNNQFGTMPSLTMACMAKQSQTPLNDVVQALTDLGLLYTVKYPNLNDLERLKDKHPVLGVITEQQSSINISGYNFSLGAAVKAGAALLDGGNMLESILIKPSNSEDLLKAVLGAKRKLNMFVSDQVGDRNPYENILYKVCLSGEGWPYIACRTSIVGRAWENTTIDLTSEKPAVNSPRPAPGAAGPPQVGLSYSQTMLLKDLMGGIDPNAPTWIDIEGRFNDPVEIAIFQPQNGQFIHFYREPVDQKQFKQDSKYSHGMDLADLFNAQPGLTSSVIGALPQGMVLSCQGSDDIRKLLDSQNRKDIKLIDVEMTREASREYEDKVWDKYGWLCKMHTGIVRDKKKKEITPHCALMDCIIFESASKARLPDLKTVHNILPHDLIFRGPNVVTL
# Assay: qHTS for Inhibitors of the Functional Ribonucleoprotein Complex (vRNP) of Lymphocytic Choriomeningitis Arenaviruses (LCMV): LCMV Primary Screen - GLuc reporter signal (AID 1347086); further: nearly all actives have a fitted effect of over 70% in size
# Conditions: LCMV minigenome vRNP cell assay, Gaussia luciferase reporter; series mostly up to 57.5 µM
row,Structure (SMILES),Potency
1,O=C(O)Cn1c(C(=O)Nc2nc(-c3ccccc3Cl)cs2)cc2ccccc21,inactive
2,COc1ccnc2c1CCCCC2S(=O)c1nc2ccccc2[nH]1 (stereo not drawn),inactive
3,CC1(C)O[C@@H]2C[C@H]3[C@@H]4C[C@H](F)C5=CC(=O)C=C[C@]5(C)[C@H]4[C@@H](O)C[C@]3(C)[C@]2(C(=O)CO)O1,inactive
4,CCc1cccc2c3c([nH]c12)C(CC)(CC(=O)O)OCC3 (stereo not drawn),inactive
5,CC(=O)Oc1ccc(C(=C2CCCCC2)c2ccc(OC(C)=O)cc2)cc1,inactive
6,CC(=O)O[C@H]1C[C@@H]2CC[C@@H]3[C@H](CC[C@@]4(C)[C@H]3C[C@H]([N+]3(C)CCCCC3)[C@@H]4OC(C)=O)[C@@]2(C)C[C@@H]1N1CCCCC1,inactive
7,CCCCOc1cc(C(=O)OCCN(CC)CC)ccc1N,inactive
8,O=C(O)CCc1nc(-c2ccccc2)c(-c2ccccc2)o1,inactive
9,O=c1[nH]cnc2c1ncn2[C@@H]1O[C@H](CO)[C@@H](O)[C@H]1O,inactive
10,CN1Cc2c(N)cccc2C(c2ccccc2)C1 (stereo not drawn),inactive
11,OC[C@]1(O)OC[C@@H](O)[C@H](O)[C@@H]1O,inactive
12,CCNC(=O)NCc1cccc(Cl)c1,inactive
13,CN(Cc1cc(Br)cc(Br)c1N)C1CCCCC1,inactive
14,Cc1cc2c(OCC(CNC(C)(C)C)OC(=O)c3ccccc3)cccc2[nH]1 (stereo not drawn),inactive
15,Cc1cc(C)c(/C=C2\C(=O)Nc3ccccc32)[nH]1,inactive
16,CN(C)CCCO[C@@H]1[C@H]2OC(C)(C)O[C@H]2O[C@@H]1C(O)CO (stereo partly drawn),inactive
17,C[C@]12CC[C@@H]3c4ccc(O)cc4CC[C@H]3[C@@H]1CCC2=O,inactive
18,O=C(O)C(=O)Nc1cccc(-c2nn[nH]n2)c1,inactive
19,CCN(CC)CCOC(=O)C1(c2ccccc2)CCCC1,inactive
20,CC(C)(C)CC(C)(C)c1ccc(O)c(Cc2ccc(Cl)cc2Cl)c1,inactive

row,Structure (SMILES),Potency
1,C[C@@H](O)[C@H](N)C(=O)O,inactive
2,c1ccc([C@H]2CN3CCSC3=N2)cc1,inactive
3,C[C@]12CC[C@@H]3c4ccc(O)cc4CC[C@H]3[C@@H]1C[C@@H](O)[C@@H]2O,inactive
4,Cc1ccc(S(=O)(=O)NC(=O)NC2CCCC2)cc1,inactive
5,NC(=O)C(=O)N/N=C/c1ccc([N+](=O)[O-])o1,inactive
6,COc1ccc2c(c1)c(CC(=O)OCC(=O)O)c(C)n2C(=O)c1ccc(Cl)cc1,inactive
7,O=C(O)c1ccccc1Nc1cc(Cl)ccc1C(=O)O,inactive
8,CCCCCCCCCCCCCCNCCO,inactive
9,O=c1oc2c(O)c(O)cc3c(=O)oc4c(O)c(O)cc1c4c23,inactive
10,CNC(=O)c1c(I)c(NC(=O)CCCCC(=O)Nc2c(I)c(C(=O)O)c(I)c(C(=O)NC)c2I)c(I)c(C(=O)O)c1I,inactive
11,Cc1ccc(O)c(-n2nc3ccccc3n2)c1,inactive
12,O=C1Nc2ccccc2C1(c1ccc(O)cc1)c1ccc(O)cc1,inactive
13,CCC1Nc2cc(Cl)c(S(N)(=O)=O)cc2S(=O)(=O)N1 (stereo not drawn),inactive
14,CN1[C@@H]2CC[C@H]1CC(OC(=O)c1c[nH]c3ccccc13)C2 (stereo partly drawn),inactive
15,CN1CCC(N(Cc2cccs2)c2ccccc2)CC1,inactive
16,C[C@@H](O)[C@H]1C(=O)N2C(C(=O)O)=C([C@H]3CCCO3)S[C@H]12,inactive
17,C=Cc1c(C)c2cc3[nH]c(cc4nc(cc5nc(cc1[nH]2)C(C)=C5CCC(=O)O)C(CCC(=O)O)=C4C)c(C)c3C=C,inactive
18,C=CC[N+]1([C@H]2C[C@H]3[C@@H]4CC[C@H]5C[C@H](OC(C)=O)[C@@H](N6CCCCC6)C[C@]5(C)[C@H]4CC[C@]3(C)[C@H]2OC(=O)CC)CCCCC1,inactive
19,C[C@]12CCC(=O)C=C1CC[C@@H]1[C@@H]2C(=O)C[C@@]2(C)[C@H]1CC[C@]2(O)C(=O)CO,inactive
